# According to PubChem BioAssay (EPA / NIEHS):
# Records with an inconclusive call do not appear. The source made the active and inactive calls. How the source made its calls, unless noted: active means hit-call score of the fitted dose curve at least 0.9, where 1 is the maximum; inactive means score below 0.9.
# Legend:
# [1] = CCTE_Shafer_MEA_acute_spike_number: CCTE's Neural Acute Assay for Total Number of Spikes, Shafer Lab (AID 2284008);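 on AC50: curve fitted for decrease in spike count so AC50 reflects inhibitors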
# Method in brief: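 Read-out is the total spike count over 40 min, expressed as percent change from each well's own pre-treatment baseline and fitted in the loss direction against DMSO. Rat cortical neurons were exposed at 0.03-40 uM on DIV 13 or 15.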
# [2] = CCTE_Shafer_MEA_acute_firing_rate_mean: CCTE's Neural Acute Assay for Mean Firing Rate, Shafer Lab (AID 2284009);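 further: analyzed for loss of signal so actives lower firing rate relative to DMSO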
# Method in brief: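 Spontaneous spiking of primary rat cortical networks, DIV 13/15, 37 C. Compound 0.03-40 uM, n ≥3 wells; 40 min baseline vs 40 min treated. Endpoint fitted in loss-of-signal direction against DMSO.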
# [3] = CCTE_Shafer_MEA_acute_burst_number: CCTE's Neural Acute Assay for Single-Electrode Bursts, Shafer Lab (AID 2284013)
# Method in brief: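 Burst totals were derived with adaptive spike detection (8x rms threshold) on filtered signals from rat cortical cultures; change relative to pre-treatment baseline after 40-min compound exposure (0.03-40 uM) was fitted in the negative direction against DMSO.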
# [4] = CCTE_Shafer_MEA_acute_burst_duration_mean: CCTE's Neural Acute Assay for Mean Burst Duration, Shafer Lab (AID 2284014);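 further: hits are decreases in mean burst duration relative to DMSO controls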
# Method in brief: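 Acute exposure of mature rat cortical networks (DIV 13 or 15) grown on microelectrode arrays to 0.03-40 uM compound. Mean burst duration compared with the 40-min pre-dose baseline over a 40-min post-dose recording at 37 C.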
# [5] = CCTE_Shafer_MEA_acute_per_burst_spike_number_mean: CCTE's Neural Acute Assay for Average Number of Spikes Per Burst, Shafer Lab (AID 2284015);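 further: hits are decreases in mean spikes per burst versus baseline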
# Method in brief: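 Percent change in mean spikes per single-electrode burst is compared between a 40 min baseline and a 40 min recording with compound (0.03-40 uM). Cultures were rat cortical neurons on MEA plates at DIV 13 or 15, recorded at 37 C, with DMSO as the negative control.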
# [6] = CCTE_Harrill_HTTr_Viability_MCF7: CCTE's 6-hour Cell Viability Assessment for the High-Throughput Transcriptomics (HTTr) Platform, in MCF-7 cells cultured in DMEM + 10% fetal bovine serum, Harrill Lab (AID 2284010)
# Method in brief: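 PI exclusion, high-content imaging; 8-pt dilution series, 6 h exposure; bidirectional fit vs DMSO (neg. ctrl/baseline); gain of signal = loss of membrane integrity.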
# [7] = CCTE_Harrill_HTTr_CellCount_MCF7: CCTE's Cell Proliferation Assessment for the High-Throughput Transcriptomics (HTTr) Platform, Harrill Lab (AID 2284012; active means hit-call score of the fitted dose curve at least 0.9, where 1 is the maximum;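 further: count of Hoechst-stained nuclei per well by high-content imaging in MCF-7 cells; cells exposed to compound for six hours; intended direction is loss of nuclei count meaning fewer cells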)
# Method in brief: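 Readout: Hoechst nuclear count by high-content imaging. MCF-7, 8-point dilution series, 6 h exposure. Bidirectional fit vs DMSO baseline.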
# [8] = target: Ratio of Nucleoli Translocation and Cytoplasm, AR (gene 367) (UniProt P10275); experiment: UPITT_HCI_U2OS_AR_TIF2_Nucleoli_Cytoplasm_Ratio_Agonist: University of Pittsburgh U2OS Androgen Receptor-Transcriptional Intermediary Factor 2 (AR-TIF2) Agonism High Content Imaging Assay for Ratio of Nucleoli Translocation and Cytoplasm (AID 2284000; active means hit-call score of the fitted dose curve at least 0.9, where 1 is the maximum;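 further: hits raise the red nucleolar to cytoplasm ratio above vehicle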)
# Sequence of Ratio of Nucleoli Translocation and Cytoplasm, AR (gene 367) (P10275 whole entry, looked up, the tested form may be a part): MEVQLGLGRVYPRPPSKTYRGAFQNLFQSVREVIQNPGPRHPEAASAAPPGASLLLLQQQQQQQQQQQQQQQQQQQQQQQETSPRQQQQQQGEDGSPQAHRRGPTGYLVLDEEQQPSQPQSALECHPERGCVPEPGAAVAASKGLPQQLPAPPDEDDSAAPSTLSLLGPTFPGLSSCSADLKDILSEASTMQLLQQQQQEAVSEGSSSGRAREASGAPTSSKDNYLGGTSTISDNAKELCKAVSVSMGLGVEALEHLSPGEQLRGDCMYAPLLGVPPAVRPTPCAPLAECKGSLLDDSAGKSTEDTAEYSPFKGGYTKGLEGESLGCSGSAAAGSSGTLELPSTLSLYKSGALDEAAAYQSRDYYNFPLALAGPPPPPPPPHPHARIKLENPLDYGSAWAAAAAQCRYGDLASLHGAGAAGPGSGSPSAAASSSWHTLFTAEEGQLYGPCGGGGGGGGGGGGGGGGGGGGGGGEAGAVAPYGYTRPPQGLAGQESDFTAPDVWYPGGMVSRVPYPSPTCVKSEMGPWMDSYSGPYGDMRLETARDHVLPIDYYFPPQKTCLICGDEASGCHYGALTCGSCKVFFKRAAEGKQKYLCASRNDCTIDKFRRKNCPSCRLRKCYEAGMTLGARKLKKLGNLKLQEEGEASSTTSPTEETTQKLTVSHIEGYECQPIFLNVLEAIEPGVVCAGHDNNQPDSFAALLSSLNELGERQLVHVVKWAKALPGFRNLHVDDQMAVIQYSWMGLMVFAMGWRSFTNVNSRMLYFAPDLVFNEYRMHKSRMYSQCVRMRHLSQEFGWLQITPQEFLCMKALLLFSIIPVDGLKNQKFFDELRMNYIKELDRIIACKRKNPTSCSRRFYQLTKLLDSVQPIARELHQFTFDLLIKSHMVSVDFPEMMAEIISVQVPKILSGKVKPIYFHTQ
# Text: UPITT_AR_TIF2_PPIB is a cell-based, high-content imaging assay that uses U2OS, a human osteosarcoma cell line, expressing a human androgen receptor fused to red fluorescent protein and the coactivator TIF2 fused to green fluorescent protein. UPITT_HCI_U2OS_AR_TIF2_Nucleoli_Cytoplasm_Ratio_Agonist is one of four assay components measured from the UPITT_AR_TIF2_PPIB assay. It is designed to make measurements of the ratio of red fluorescence localized in the nucleolar region of the cell nucleus to red fluorescence localized in the cytoplasm as detected with high-content fluorescent imaging.Data from the assay component UPITT_HCI_U2OS_AR_TIF2_Nucleoli_Cytoplasm_Ratio_Agonist was analyzed into 1 assay endpoint. This assay endpoint, UPITT_HCI_U2OS_AR_TIF2_Nucleoli_Cytoplasm_Ratio_Agonist, was analyzed in the positive analysis fitting direction relative to DMSO as the baseline of activity. Using a type of binding reporter, measures of receptor for gain-of-signal activity can be used to understand the binding at the pathway-level as it relates to the gene AR.
# Daughter plates containing 2 uL of 10 mM compounds in DMSO were prepared and replicated from the 384-well Library of Pharmacologically Active Compounds (LOPAC) master plates using the Bravo outfitted with a 384-well transfer head. Aluminum adhesive plate seals were applied with an Abgene Seal-IT 100 (Rochester, NY) plate sealer, and the plates were stored at -20 C in a Matrical MatriMinistore (Spokane, WA) automated compound storage and retrieval system. For screening, LOPAC daughter plates were withdrawn from -20C storage, thawed to ambient temperature, centrifuged 1-2 min at 50 g, and the plate seals were removed before the transfer of 98 uL of serum-free tissue culture medium (SFM) into wells using the BioTek Microflo liquid handler (BioTek, Winooski, VT) to generate a 200 uM intermediate stock concentration of library compounds (2.0% DMSO). The diluted compounds were mixed by repeated aspiration and dispensation using a 384-well P30 dispensing head on the Evolution P3 (EP3) liquid handling platform (PerkinElmer, Waltham, MA) and then 5 uL of diluted compounds was transferred to the wells of assay plates. In the LOPAC screen, compounds were individually tested at a final concentration of 20 uM (0.2% DMSO). After the diluted compounds had been transferred from the daughter plates to the primary HCS assay plates, aluminum adhesive plate seals were applied and the diluted daughter plates were stored frozen at -20C. To confirm active compounds identified in the primary screen, we withdrew the LOPAC daughter plates containing the 200 uM intermediate concentration of library compounds (2.0% DMSO) from -20C storage, thawed them to ambient temperature, centrifuged them for 1-2 min at 50 g, and removed the plate seals. […]
# [9] = target: Nucleoli Translocation, AR (gene 367) (UniProt P10275); experiment: UPITT_HCI_U2OS_AR_TIF2_Nucleoli_Agonist: University of Pittsburgh U2OS Androgen Receptor-Transcriptional Intermediary Factor 2 (AR-TIF2) Agonism High Content Imaging Assay for Nucleoli Translocation (AID 2283998; active means hit-call score of the fitted dose curve at least 0.9, where 1 is the maximum)
# Sequence of Nucleoli Translocation, AR (gene 367) (P10275 whole entry, looked up): as the sequence (P10275 whole entry, looked up, the tested form may be a part) above
# Method in brief: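 Readout is red (AR-RFP) fluorescence localized to nucleoli, measured by high-content imaging and analysed for increase relative to DMSO. Compound series spanned 0.195 to 50 uM final in 0.5% DMSO.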
# [10] = target: Ratio of Nucleoli Translocation and Cytoplasm, AR (gene 367) (UniProt P10275); experiment: UPITT_HCI_U2OS_AR_TIF2_Nucleoli_Cytoplasm_Ratio_Antagonist: University of Pittsburgh U2OS Androgen Receptor-Transcriptional Intermediary Factor 2 (AR-TIF2) Antagonism High Content Imaging Assay for Ratio of Nucleoli Translocation and Cytoplasm (AID 2283999; active means hit-call score of the fitted dose curve at least 0.9, where 1 is the maximum;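 further: antagonists lower the DHT-driven ratio of nucleolar to cytoplasmic red signal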)
# Method in brief: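 Read-out is the ratio of nucleolar to cytoplasmic AR-RFP fluorescence, imaged by high-content microscopy in U2OS cells coexpressing TIF2-GFP. Single-point 20 uM screen, triplicate confirmation, then 0.195–50 uM dose response; activity referenced to DHT baseline.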
smiles,measurement,setting,value
CCCCC(CC)COP(=O)(O)OCC(CC)CCCC (stereo not given),AC50,[1],6.52 nM (active)
same,AC50,[2],6.51 nM (active)
same,AC50,[3],3 nM (active)
same,outcome,[4],inactive
same,outcome,[5],inactive
OC[C@@H](O)[C@@H](O)[C@H](O)[C@@H](O)CO,outcome,[6],inactive
same,outcome,[7],inactive
CCCCCC=O,outcome,[6],inactive
CCCCCCC(C)OC(=O)CCCCC(=O)OC(C)CCCCCC (stereo not given),outcome,[8],inactive
CCCCCCOC(=O)c1ccccc1O,outcome,[9],inactive
same,outcome,[10],inactive
same,outcome,[8],inactive
same,outcome,[1],inactive
same,outcome,[2],inactive
same,outcome,[3],inactive
same,outcome,[4],inactive
same,outcome,[5],inactive
CC/C=C\CCOC(C)=O,outcome,[6],inactive
Nc1ccc(S(=O)(=O)Nc2nccs2)cc1,outcome,[6],inactive
same,outcome,[7],inactive
CN(C)Cc1ccccc1O,outcome,[9],inactive
same,outcome,[10],inactive
same,outcome,[8],inactive
O=S(=O)(O)c1ccc2ccccc2c1,outcome,[6],inactive
CNC(=S)NC,outcome,[10],inactive
same,outcome,[6],inactive
same,outcome,[7],inactive
CC(CCl)OP(=O)(OC(C)CCl)OC(C)CCl (stereo not given),outcome,[6],inactive
same,outcome,[7],inactive
C#C[C@]1(O)CC[C@H]2[C@@H]3CCc4cc(OC)ccc4[C@H]3CC[C@@]21C,outcome,[6],inactive
same,outcome,[7],inactive
CCN(Cc1cccc(S(=O)(=O)O)c1)c1ccc(C(=C2C=CC(=[N+](CC)Cc3cccc(S(=O)(=O)O)c3)C=C2)c2ccc(O)cc2S(=O)(=O)[O-])cc1,outcome,[6],inactive
same,outcome,[7],inactive
C1COCCN1,outcome,[6],inactive
CCCCCCCOC(=O)c1ccccc1C(=O)OCCCCCCC,outcome,[6],inactive
same,outcome,[7],inactive
CC(Cc1ccc(O)c(O)c1)C(C)Cc1ccc(O)c(O)c1 (stereo not given),outcome,[6],inactive
same,outcome,[7],inactive
[Co],outcome,[9],inactive
same,outcome,[8],inactive
